Test [1] deals with Lysosomal acid glucosylceramidase (Homo sapiens) (UniProt P04062). The test is described as follows: Glucocerebrosidase-p2 (AID 348; in the data active = potency below about 10 µM; note: potency is the fitted concentration of half-maximal effect). Conditions: purified GBA, blue fluorogenic substrate, 40 min. The procedure, abridged: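 Normal human glucocerebrosidase (0.2 nM) with blue fluorogenic substrate (80 uM final) in citrate/phosphate pH 5.9 with 10mM sodium taurocholate, 0.01% tween-20; 40 min RT, NaOH/glycine stop; fluorescence Ex 365/Em 440; AC50 from a titration from 0.6 nM upwards.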
Sequence of Lysosomal acid glucosylceramidase (Homo sapiens) (P04062 whole entry, looked up): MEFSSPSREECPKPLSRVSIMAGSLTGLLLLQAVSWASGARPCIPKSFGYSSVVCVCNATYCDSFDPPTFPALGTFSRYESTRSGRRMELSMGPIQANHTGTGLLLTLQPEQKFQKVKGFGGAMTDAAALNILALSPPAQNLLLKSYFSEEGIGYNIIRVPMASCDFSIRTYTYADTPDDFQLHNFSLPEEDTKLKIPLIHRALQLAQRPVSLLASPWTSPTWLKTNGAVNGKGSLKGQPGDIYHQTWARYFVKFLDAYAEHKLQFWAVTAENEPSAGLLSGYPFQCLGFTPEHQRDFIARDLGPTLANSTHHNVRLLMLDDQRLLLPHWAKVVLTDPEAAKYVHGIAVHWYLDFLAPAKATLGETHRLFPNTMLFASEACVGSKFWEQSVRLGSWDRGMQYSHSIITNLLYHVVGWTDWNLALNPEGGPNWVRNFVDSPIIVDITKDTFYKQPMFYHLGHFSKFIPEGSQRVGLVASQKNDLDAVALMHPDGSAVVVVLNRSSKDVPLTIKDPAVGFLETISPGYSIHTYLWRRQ

Test [2] can be described thus: AP1 Signaling Pathway (AID 357; active = well fitted curve in either direction with a large enough effect, not every such curve was filed as active;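 note: ME-180 reporter cells stimulated with EGF at its EC50 level; % is set by controls: 0 for no effect and ±100 for the full control effect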). Conditions: ME-180 AP-1-bla reporter, EGF-induced, beta-lactamase ratio, 5 h; at 7.69 µM (top of the series) unless noted. The procedure, abridged:
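In this screen, ME-180 cells in Opti-MEM with 0.5% dialyzed FBS received EC50 EGF and compound titrations for 5 h. AP-1 reporter beta-lactamase was detected via CCF4 ratio, giving AC50 for positive and negative modulators.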

Test [3] concerns the target Cytochrome P450 1A2 (Homo sapiens) (UniProt P05177). The test is described as follows: p450-cyp1a2 (AID 410).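 For activity change, negative = inhibition: -100% = full effect of reference inhibitor.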 Note: potency is the fitted concentration of half-maximal effect. Conditions: recombinant CYP1A2, luciferin-ME demethylation, luminescence; series mostly up to 57 µM. The procedure, abridged:
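20nM CYP1A2, 100uM Luciferin-ME (=Km), 100mM KPO4; cpd 10 min RT; +NADPH regen, 60 min RT; stop/detect 20 min; luminescence. Normalized to furafylline 57 uM = full inhibition.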

Test [4] in a line: NFAT Signaling Pathway (AID 444; active = well fitted curve in either direction with a large enough effect, not every such curve was filed as active;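 note: carbachol stimulus at about its EC50 of 1 µM final; % is set by controls: 0 for no effect and ±100 for the full control effect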). Particulars: Jurkat NFAT-bla M1, carbachol, beta-lactamase ratio, 5 h; at 7.69 µM (top of the series) unless noted. The procedure, abridged:
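Jurkat cells with NFAT-driven β-lactamase reporter and co-expressed M1 receptor, stimulated with carbachol (final 1 uM, ~EC50), compound titration, 5 h at 37 °C. CCF4 loaded 1 h at RT; 460/530 nm ratio gave %activity and AC50.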

Test [5] deals with Glucocorticoid receptor (Homo sapiens) (UniProt P04150). Kind of test: GR-EFC Redistribution (AID 451). Note: potency is the fitted concentration of half-maximal effect. Particulars: CHO-K1 GR-EFC translocation, beta-gal luminescence, 2 h. In a few lines:
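CHO-K1 cells expressing nuclear EA and GR-ED fragments of b-gal; compounds titrated up to 46 uM final, 2 h at 37 C. GR nuclear translocation read as complemented b-gal luminescence after 1 h RT detection.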

Test [6] deals with Mitogen-activated protein kinase 10 (Mus musculus) (UniProt Q61831). Kind of test: JNK3 AlphaScreen Assay (AID 530; active = well fitted curve in either direction with a large enough effect, not every such curve was filed as active;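 note: kinase came from lysate of stimulated human HepG2 cells; signal reports phosphorylation of biotinylated GST-cJun 1-79 at Ser73 with 10 µM ATP; % is set by controls: 0 for no effect and ±100 for the full control effect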). Conditions: JNK3 lysate, c-Jun phosphorylation; series mostly up to 57.1 µM. In a few lines:
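HepG2 lysate (IL-1b/TNFa pre-activated) + biotin-GST-cJun 1-79 + anti-pSer73 cJun; cpd titration, 15 min RT; ATP 10 uM start; Tris pH 7.6, MgCl2, DTT, vanadate; beads in EDTA buffer; AlphaScreen.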
(Bead proximity is the source of the signal in Alpha formats.)

Test [7] deals with 3',5'-cyclic-AMP phosphodiesterase 4B (Homo sapiens) (UniProt Q07343). The test is described as follows: qHTS Assay for Inhibitors of PDE-IV (AID 607; active = well fitted activation curve with a large enough effect in the main read-out, with a control signal flat, not every such curve was filed as active; note: % of control where 0% means no effect). Conditions: HEK293 ACTOne CNG channel cells, membrane potential fluorescence; series mostly up to 22.9 µM. The procedure, abridged: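 The readout is membrane depolarisation from a cAMP-sensing CNG channel, detected with a potential dye at ex 535/em 590. Cells were HEK293-derived (endogenous PDE-IV) at 1000 cells/well, titrated up to 22.9 uM final.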
Sequence of 3',5'-cyclic-AMP phosphodiesterase 4B (Homo sapiens) (Q07343 whole entry, looked up): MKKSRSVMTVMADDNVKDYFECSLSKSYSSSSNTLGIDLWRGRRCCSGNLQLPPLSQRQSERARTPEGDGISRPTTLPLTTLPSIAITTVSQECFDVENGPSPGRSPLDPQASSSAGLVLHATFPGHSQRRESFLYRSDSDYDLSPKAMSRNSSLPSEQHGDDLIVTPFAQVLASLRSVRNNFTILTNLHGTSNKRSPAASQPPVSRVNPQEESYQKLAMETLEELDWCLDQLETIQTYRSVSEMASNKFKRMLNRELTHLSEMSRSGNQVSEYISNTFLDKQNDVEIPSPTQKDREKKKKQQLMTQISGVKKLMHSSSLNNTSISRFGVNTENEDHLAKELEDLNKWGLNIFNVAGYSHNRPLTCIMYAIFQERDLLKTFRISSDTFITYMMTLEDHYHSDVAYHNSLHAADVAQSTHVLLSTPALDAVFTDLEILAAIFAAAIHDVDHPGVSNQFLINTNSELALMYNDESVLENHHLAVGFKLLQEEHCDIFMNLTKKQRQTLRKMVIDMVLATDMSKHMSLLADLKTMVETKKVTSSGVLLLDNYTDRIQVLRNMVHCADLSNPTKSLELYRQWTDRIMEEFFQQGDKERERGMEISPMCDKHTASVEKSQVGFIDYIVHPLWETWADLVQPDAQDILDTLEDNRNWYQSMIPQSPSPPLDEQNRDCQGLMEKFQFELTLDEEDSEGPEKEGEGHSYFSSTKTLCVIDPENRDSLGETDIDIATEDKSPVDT
Background: In qHTS, concentration-response curves come from the screen itself.

In test [8] the target is Cytochrome P450 3A4 (Homo sapiens) (UniProt P08684). Kind of test: qHTS Assay for Inhibitors and Substrates of Cytochrome P450 3A4 (AID 884; active = well fitted curve in the direction sought with a large enough effect; an effect the other way counts as inactive or inconclusive; note: potency is the fitted concentration of half-maximal effect; nearly all actives have a fitted effect of over 50% in size). Particulars: recombinant CYP3A4, Luciferin-PPXE luminescence; series mostly up to 57.1 µM. The procedure, abridged: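 Luminescent readout of luciferin produced by CYP3A4 (20 nM) dealkylation of Luciferin-PPXE, 25 uM (its KM). NADPH-driven reaction ran 60 min at RT after 10 min compound preincubation; data scaled to 57 uM ketoconazole as 100% inhibition.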
Sequence of Cytochrome P450 3A4 (Homo sapiens) (P08684 whole entry, looked up): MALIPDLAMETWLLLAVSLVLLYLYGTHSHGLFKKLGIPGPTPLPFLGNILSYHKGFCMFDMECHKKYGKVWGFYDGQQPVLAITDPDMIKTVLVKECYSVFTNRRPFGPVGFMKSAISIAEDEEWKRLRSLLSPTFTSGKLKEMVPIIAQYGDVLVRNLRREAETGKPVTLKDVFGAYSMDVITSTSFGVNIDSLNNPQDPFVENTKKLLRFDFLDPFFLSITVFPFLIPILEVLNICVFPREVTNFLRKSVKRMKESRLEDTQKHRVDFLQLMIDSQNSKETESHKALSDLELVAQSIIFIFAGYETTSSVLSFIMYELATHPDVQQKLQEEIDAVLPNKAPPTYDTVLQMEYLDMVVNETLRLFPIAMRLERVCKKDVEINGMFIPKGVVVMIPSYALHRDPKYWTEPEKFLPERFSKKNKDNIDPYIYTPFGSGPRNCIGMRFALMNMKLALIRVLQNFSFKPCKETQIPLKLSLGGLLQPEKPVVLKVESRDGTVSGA

Test [9] has the same target. The test is described as follows: qHTS Assay for Activators of Cytochrome P450 3A4 (AID 885; active = well fitted curve in the direction sought with a large enough effect; an effect the other way counts as inactive or inconclusive; note: nearly all actives have a fitted effect of over 65% in size). Conditions: recombinant CYP3A4, Luciferin-PPXE luminescence, 60 min; series mostly up to 57.1 µM. The procedure, abridged:
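Activators are scored by enhanced luminescence from CYP3A4 conversion of luciferin-PPXE (25uM, equal to KM) to luciferin, after 60 min at RT with an NADPH-regenerating system.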

Test [10] can be described thus: qHTS Assay for Lipid Storage Modulators (AID 1519). Particulars: Drosophila S3 cells, BODIPY lipid droplet/cell ratio, laser cytometry, cells loaded with oleic acid; for activity change, negative = inhibition: at 57.5 µM (top of the series). The procedure, abridged: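 Cells seeded at 5,000 per well were treated with compounds over a concentration series and loaded with oleic acid (400 uM, as added). Lipid droplet fluorescence (488 nm excitation, 500-530 nm channel) was read by laser-scanning cytometry and normalized to 20 uM Triacsin C.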

Test [11] is described as follows: Primary qHTS for small molecule stabilizers of the endoplasmic reticulum resident proteome: Secreted ER Calcium Modulated Protein (SERCaMP) assay (AID 1508630; active = well fitted curve in the direction sought with a large enough effect; an effect the other way counts as inactive or inconclusive; note: % is set by controls: 0 for no effect and ±100 for the full control effect). Particulars: SH-SY5Y GLuc-SERCaMP (Gaussia luciferase released on ER calcium loss) secretion, thapsigargin, luminescence; series mostly up to 38.4 µM. In a few lines:
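The SH-SY5Y reporter protocol was run at 3 concentrations up to 38.3 uM (primary) or 11 concentrations (follow-up): 16 h compound, 100 nM thapsigargin for 4 h, then extracellular luciferase luminescence.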

A short description of test [12]: Stat Signaling Pathway (AID 446; active = well fitted curve in either direction with a large enough effect, not every such curve was filed as active). Particulars: ME-180 (cervical carcinoma) SIE beta-lactamase reporter, IL-6 stimulated, 5 h; at 7.69 µM (top of the series) unless noted. In a few lines:
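Emission at 460 and 530 nm (excitation 405 nm) reports SIE-controlled beta-lactamase in ME-180 cells. Cells received compound with 40 pM IL-6 for 5 hrs at 37 C; data scaled between 300 pM IL-6 and 125 nM JAK-inhibitor controls.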

The target in test [13] is Glucocorticoid receptor (Homo sapiens) (UniProt P04150). Kind of test: GR-GFP Redistribution (AID 450;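 active = compounds whose dose series gives a full or clear partial fitted curve of increased nuclear translocation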; note: potency is the fitted concentration of half-maximal effect). Particulars: U2OS GR-GFP nuclear translocation, laser cytometry, 2 h.
Sequence of Glucocorticoid receptor (Homo sapiens) (P04150 whole entry, looked up, the tested form may be a part): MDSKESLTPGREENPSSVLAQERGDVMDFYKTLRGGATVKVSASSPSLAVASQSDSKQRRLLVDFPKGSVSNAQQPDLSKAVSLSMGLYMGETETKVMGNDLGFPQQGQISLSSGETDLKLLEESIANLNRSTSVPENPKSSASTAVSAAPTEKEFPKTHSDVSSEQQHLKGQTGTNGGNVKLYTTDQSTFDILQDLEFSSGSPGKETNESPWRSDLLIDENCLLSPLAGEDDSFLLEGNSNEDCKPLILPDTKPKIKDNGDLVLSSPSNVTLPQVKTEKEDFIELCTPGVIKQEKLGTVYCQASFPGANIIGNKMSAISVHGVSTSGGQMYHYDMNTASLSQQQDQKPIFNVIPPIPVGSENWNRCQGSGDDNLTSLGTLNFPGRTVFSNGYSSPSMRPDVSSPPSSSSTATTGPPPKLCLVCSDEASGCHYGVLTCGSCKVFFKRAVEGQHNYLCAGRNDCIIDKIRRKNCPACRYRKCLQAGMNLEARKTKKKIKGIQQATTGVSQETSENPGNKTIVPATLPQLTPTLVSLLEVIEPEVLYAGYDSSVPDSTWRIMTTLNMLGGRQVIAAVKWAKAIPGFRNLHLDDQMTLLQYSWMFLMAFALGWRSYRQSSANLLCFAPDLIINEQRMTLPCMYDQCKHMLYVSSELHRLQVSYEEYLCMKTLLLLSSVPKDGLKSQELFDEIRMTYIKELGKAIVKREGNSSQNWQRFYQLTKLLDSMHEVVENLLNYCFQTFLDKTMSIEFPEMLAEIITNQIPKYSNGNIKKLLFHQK
The target in test [14] is Cytochrome P450 2D6 (Homo sapiens) (UniProt P10635). Kind of test: qHTS Assay for Inhibitors and Substrates of Cytochrome P450 2D6 (AID 891; active = well fitted curve in the direction sought with a large enough effect; an effect the other way counts as inactive or inconclusive; note: potency is the fitted concentration of half-maximal effect; nearly all actives have a fitted effect of over 60% in size). Particulars: recombinant CYP2D6, luciferin-ME EGE luminescence; series mostly up to 57.1 µM. The procedure, abridged: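 Luminescent read-out of luciferin formed by 5 nM human CYP2D6 demethylating 30 uM Luciferin-ME EGE (Km level) over 60 min at room temperature after NADPH regeneration addition. Data normalized to full inhibition by 1.43 uM quinidine.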
Sequence of Cytochrome P450 2D6 (Homo sapiens) (P10635 whole entry, looked up): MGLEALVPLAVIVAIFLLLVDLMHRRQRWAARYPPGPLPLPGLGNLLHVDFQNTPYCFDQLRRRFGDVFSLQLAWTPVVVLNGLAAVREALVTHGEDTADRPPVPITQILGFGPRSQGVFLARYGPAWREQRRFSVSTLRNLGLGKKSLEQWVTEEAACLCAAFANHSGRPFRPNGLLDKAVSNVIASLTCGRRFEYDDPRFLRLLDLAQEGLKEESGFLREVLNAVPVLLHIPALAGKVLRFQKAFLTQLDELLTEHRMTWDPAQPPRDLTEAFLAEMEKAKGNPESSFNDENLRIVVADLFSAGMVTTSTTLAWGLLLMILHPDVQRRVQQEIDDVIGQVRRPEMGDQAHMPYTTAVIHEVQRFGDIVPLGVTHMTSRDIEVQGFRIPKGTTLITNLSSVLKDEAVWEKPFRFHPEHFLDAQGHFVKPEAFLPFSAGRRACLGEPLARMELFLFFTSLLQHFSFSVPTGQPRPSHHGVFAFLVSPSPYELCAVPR

[15] abbreviates: measured here: cell count channel max response.
Setting [16] is: measured here: lipid channel max response.

This note sets out measurements from PubChem BioAssay (NCATS).

The structures appear in SMILES notation. Inconclusive results are not listed. Calls of active or inactive are those of the source. Unless noted, calls come from the whole dose curve. Where only a bound is given, the exact number is not on record here.

Sequence of Cytochrome P450 1A2 (Homo sapiens) (P05177 whole entry, looked up): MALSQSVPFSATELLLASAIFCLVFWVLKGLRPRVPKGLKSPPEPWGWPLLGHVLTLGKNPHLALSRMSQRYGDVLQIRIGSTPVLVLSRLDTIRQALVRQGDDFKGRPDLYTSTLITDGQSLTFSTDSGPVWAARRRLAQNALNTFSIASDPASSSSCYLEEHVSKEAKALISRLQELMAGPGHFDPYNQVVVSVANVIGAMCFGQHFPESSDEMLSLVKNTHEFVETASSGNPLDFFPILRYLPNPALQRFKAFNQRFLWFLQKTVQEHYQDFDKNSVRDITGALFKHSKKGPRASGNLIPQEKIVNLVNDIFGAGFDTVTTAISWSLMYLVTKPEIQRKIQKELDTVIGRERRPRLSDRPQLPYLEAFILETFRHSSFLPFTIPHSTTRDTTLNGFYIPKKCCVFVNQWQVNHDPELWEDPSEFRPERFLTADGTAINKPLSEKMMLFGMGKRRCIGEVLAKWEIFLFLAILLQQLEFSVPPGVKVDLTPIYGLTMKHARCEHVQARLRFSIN

`O=C(Nc1cccc(F)c1)N1CCCC2(CCN(C(=O)c3ccncc3)CC2)C1`: the Potency was > 11.4 µM (inactive) in test [1], 12.6 µM (active) in [3], > 46 µM (inactive) in test [5] and 6.31 µM (active) in test [8]. The activity change, negative = inhibition is -4.33% (inactive) in test [2], -19.9% (inactive) in test [4] and 6.14% (inactive) in test [10]. Also, in test [6], the compound was called inactive. Besides, the Potency result in [7], in test [9] and in test [11] was “inactive” each time. In addition, the values for the max response in [10] (setting [15]) and in test [10] (setting [16]) were 19.3% and 28.5%, respectively.

Take `COc1ccc(-n2c(=O)c(C)nc3cnc(Oc4ccccc4)nc32)cc1`: the Potency in test [1] is > 11.4 µM (inactive); in test [3], 7.94 µM (active); in test [13], > 9.22 µM (inactive); in test [5], > 46 µM (inactive). Besides, the activity change, negative = inhibition in test [2] is -0.42% (inactive); in [10], 1.98% (inactive). The activity, negative = inhibition in test [12] is -17.4% (inactive). In addition, in test [6], the compound was called inactive. Besides, the Potency result in test [7], in test [9] and in test [11] was “inactive” throughout. In addition, the max response in test [10] (setting [15]) stood at 16.7%; in [10] (setting [16]), 20.5%.

Turning to `O=C(c1cnccn1)N1CCC2(CCCN(c3ccccc3)C2)CC1`, the Potency in test [1] is > 11.4 µM (inactive); in [5], > 46 µM (inactive); in test [8], 1.58 µM (active). Further, the activity change, negative = inhibition in test [2] is 13.8% (inactive); in [4] it was 5.12% (inactive); in test [10], 4.73% (inactive). The Potency result in [3], in test [7], in [9] and in [11] was “inactive” in each case. Also, in [6], the compound was called inactive. In addition, the max response in [10] (setting [15]) was 21.1%; in test [10] (setting [16]), 29.2%.

Consider `O=C(c1ccco1)N1CCC[C@@]2(CCN(c3ccccc3)C2)C1`, for which the Potency is > 11.4 µM (inactive) in test [1], 7.94 µM (active) in [3] and > 46 µM (inactive) in test [5]. Further, the activity change, negative = inhibition was -8.72% (inactive) in test [2] and -7.59% (inactive) in test [10]. Also, the activity, negative = inhibition in test [12] was -4.84% (inactive). For the same compound, in test [6], the compound was classed as inactive. Besides, the Potency entry in [7], in test [9] and in test [11] was “inactive” in each case. The max response in test [10] (setting [15]) is 11.4%; in test [10] (setting [16]) it was 4.34%.

As to `Cn1cccc1C(=O)N1CCC[C@@]2(CCN(Cc3ccccc3)C2)C1`, the Potency in test [1] was > 11.4 µM (inactive); in test [3], 10 µM (active); in [5], > 46 µM (inactive); in [14], 2 µM (active). For the same compound, the activity change, negative = inhibition is -8.23% (inactive) in test [2], -14.1% (inactive) in test [4] and 3.81% (inactive) in test [10]. In [6], the result was inactive. Further, the Potency entry in test [7], in test [9] and in test [11] was “inactive” each time. In addition, the max response in test [10] (setting [15]) is 5.36%; in [10] (setting [16]), 9.58%.

For the compound `Cn1cc(-c2nc3cnc(Oc4cccc(Cl)c4)nc3n(CCC#N)c2=O)c2ccccc21`, the Potency was > 11.4 µM (inactive) in test [1], 2.51 µM (active) in [3], > 9.22 µM (inactive) in test [13] and > 46 µM (inactive) in [5]. The activity change, negative = inhibition is 0.05% (inactive) in test [2], 21.5% (inactive) in test [4] and -7.95% (inactive) in test [10]. In addition, the Potency entry in test [7], in test [9] and in test [11] was “inactive” each time. Besides, the max response turned out to be 6.76% in test [10] (setting [15]) and 0.937% in [10] (setting [16]).

With `COc1ccccc1CCn1c(=O)c(-c2cc(F)cc(F)c2)nc2cncnc21`, the Potency is > 11.4 µM (inactive) in test [1]; 1.58 µM (active) in test [3]; > 9.22 µM (inactive) in [13]; > 46 µM (inactive) in [5]; 0.398 µM (active) in test [8]. Besides, the activity change, negative = inhibition was -3.28% (inactive) in [2] and 6.22% (inactive) in [10]. In addition, the activity, negative = inhibition in test [12] is 13% (inactive). The compound was classed as inactive in test [6]. Moreover, the Potency result in [9] and in [11] was “inactive” each time. The results for the max response in [10] (setting [15]) and in test [10] (setting [16]) were -2.09% and 2.22%, respectively.
